Data from PubChem BioAssay AID1159580 (chemical genetic matrix, 2015).
Where “and” joins values, the source holds several entries; their conditions need not be identical. Equal entries are not always repeated. The whole screen tested about 5,500 compounds, of which about 2,000 (36%) were called active. Another 18% or so got no clear call; they are omitted. Cut-off read from the data, not from the text of the source: active = normalized growth mostly below about 0.91 (no sharp cut-off); inconclusive = no clear call, values can overlap the other calls; inactive = mostly above about 0.92. The list shows a part of the results.

Assay: chemical genetic growth profiling, strain panel (AID 1159580);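 note: tested at 20 µM; growth read once vehicle control cultures reached saturation at 30 °C; 1 = growth at the plate median or of vehicle wells; lower values mean less growth of the strain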
Conditions: S. cerevisiae deletion strains, growth OD

Measured: normalized growth

CC(=O)OCC(=O)[C@@]1(O)[C@H](OC(C)=O)CC2C3CCC4=CC(=O)C=C[C@]4(C)[C@@]3(F)[C@@H](O)C[C@@]21C (some centres not stated)
inactive: locus YAL013W, strain DEP1, stronger effect = lower value 0.993 | locus YAL021C, strain ccr4, stronger effect = lower value 0.982 | locus YAL026C, strain drs2, stronger effect = lower value 0.959 | locus YAL030W, strain snc1, stronger effect = lower value 0.995 | locus YBL061C, strain skt5, stronger effect = lower value 1 | locus YBR009C, strain hhf1, stronger effect = lower value 0.923 | locus YBR021W, strain FUR4, stronger effect = lower value 0.986 | locus YBR023C, strain chs3, stronger effect = lower value 0.981 | locus YBR171W, strain sec66, stronger effect = lower value 0.985 | locus YBR229C, strain ROT2, stronger effect = lower value 0.951 | locus YBR231C, strain swc5, stronger effect = lower value 1.01 | locus YBR279W, strain paf1, stronger effect = lower value 0.987 | locus YCL011C, strain gbp2, stronger effect = lower value 0.947 | locus YCL016C, strain dcc1, stronger effect = lower value 0.965 | locus YCL029C, strain bik1, stronger effect = lower value 0.99 | locus YCL069W, strain vba3, stronger effect = lower value 0.983 | locus YCR088W, strain abp1, stronger effect = lower value 0.987 | locus YDL005C, strain med2, stronger effect = lower value 0.993 | locus YDL035C, strain GPR1, stronger effect = lower value 0.973 | locus YDL040C, strain nat1, stronger effect = lower value 1 | locus YDL074C, strain BRE1, stronger effect = lower value 0.947 | locus YDL101C, strain DUN1, stronger effect = lower value 0.98 | locus YDL134C, strain PPH21, stronger effect = lower value 0.994 | locus YDL185W, strain tfp1, stronger effect = lower value 0.99 | locus YDL192W, strain arf1, stronger effect = lower value 0.997 | locus YDR001C, strain nth1, stronger effect = lower value 0.959 | locus YDR069C, strain doa4, stronger effect = lower value 1.01 | locus YDR101C, strain arx1, stronger effect = lower value 1.01 | locus YDR137W, strain rgp1, stronger effect = lower value 0.98 | locus YDR159W, strain sac3, stronger effect = lower value 0.923 | locus YDR162C, strain NBP2, stronger effect = lower value 0.988 | locus YDR195W, strain ref2 1.03 | locus YDR297W, strain sur2, stronger effect = lower value 0.987 | locus YDR318W, strain mcm21, stronger effect = lower value 0.994 | locus YDR334W, strain swr1, stronger effect = lower value 0.982 | locus YDR335W, strain msn5, stronger effect = lower value 0.983 | locus YDR388W, stronger effect = lower value 1 | locus YDR392W, strain spt3, stronger effect = lower value 0.913 | locus YDR502C, strain sam2, stronger effect = lower value 1 | locus YEL003W, strain gim4, stronger effect = lower value 0.992 | locus YEL037C, strain rad23, stronger effect = lower value 0.983 | locus YEL061C, strain CIN8 (second series), stronger effect = lower value 0.973 | locus YEL061C, strain CIN8, stronger effect = lower value 0.991 | locus YER015W, strain faa2, stronger effect = lower value 1 | locus YER016W, strain bim1, stronger effect = lower value 0.961 | locus YER110C, stronger effect = lower value 0.974 | locus YER111C, strain swi4, stronger effect = lower value 0.976 | locus YER155C, strain BEM2 (second series), stronger effect = lower value 1.04 | locus YER155C, strain BEM2, stronger effect = lower value 0.998 | locus YER167W, strain BCK2, stronger effect = lower value 0.991 | locus YFR010W, strain ubp6, stronger effect = lower value 0.983 | locus YGL078C, strain dbp3, stronger effect = lower value 0.995 | locus YGL086W, strain mad1, stronger effect = lower value 0.99 | locus YGL167C, strain pmr1, stronger effect = lower value 0.998 | locus YGL173C, strain kem1, stronger effect = lower value 1.01 | locus YGL227W, strain vid30, stronger effect = lower value 0.979 | locus YGL240W, strain doc1, stronger effect = lower value 1.02 | locus YGL248W, strain PDE1, stronger effect = lower value 0.975 | locus YGL253W, strain hxk2, stronger effect = lower value 0.964 | locus YGR135W, strain pre9, stronger effect = lower value 0.997 | locus YGR252W, strain gcn5, stronger effect = lower value 0.967 | locus YHR013C, strain ard1, stronger effect = lower value 0.948 | locus YHR027C, strain rpn1, stronger effect = lower value 0.966 | locus YHR030C, strain SLT2, stronger effect = lower value 0.995 and 0.971 | locus YHR079C, strain IRE1 (second series), stronger effect = lower value 1.01 | locus YHR079C, strain IRE1, stronger effect = lower value 0.964 | locus YHR094C, strain hxt1, stronger effect = lower value 1.01 | locus YHR129C, strain ARP1, stronger effect = lower value 0.977 | locus YHR142W, strain chs7, stronger effect = lower value 0.957 | locus YHR200W, strain rpn10, stronger effect = lower value 0.997 | locus YIL066C, strain RNR3, stronger effect = lower value 0.981 | locus YIL073C, strain SPO22, stronger effect = lower value 1.02 | locus YIL125W, strain kgd1, stronger effect = lower value 0.996 | locus YIR030C, strain dcg1, stronger effect = lower value 0.989 | locus YJL092W, strain hpr5, stronger effect = lower value 0.991 | locus YJL095W, strain BCK1 (second series), stronger effect = lower value 0.986 | locus YJL095W, strain BCK1, stronger effect = lower value 0.945 and 0.981 | locus YJL115W, strain asf1, stronger effect = lower value 0.972 | locus YJL129C, strain trk1, stronger effect = lower value 0.988 | locus YJL134W, strain LCB3, stronger effect = lower value 0.993 | locus YJL154C, strain vps35, stronger effect = lower value 0.986 | locus YJL164C, strain tpk1, stronger effect = lower value 0.974 | locus YJL166W, strain qcr8, stronger effect = lower value 1.04 | locus YJL168C, strain set2, stronger effect = lower value 0.999 | locus YJL187C, strain SWE1 (second series), stronger effect = lower value 0.975 | locus YJL187C, strain SWE1, stronger effect = lower value 0.984 | locus YJR043C, strain POL32, stronger effect = lower value 0.992
